Our source for the PBM binding z-score values is the supplement of paper PMC6555819.

The subject of the test is PXR homodimer (NR concentration 270 nM). Nature of the test: PBM binding z-score (relative to random genomic background probes); higher = stronger binding; sequences stand for … in GC…GCGATTGACAGCGTAGAATGAAGG
The method in brief:
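Custom Agilent 4×180K protein-binding microarrays carried double-stranded probes. Their 34-nt variable regions held direct-repeat seeds, single-nucleotide variants, half-site ablations and random human genomic background sequences. Arrays were incubated 1 h with ligand-free nuclear receptor dimers in PBS pH 7.4, 2% milk, 0.02% Triton X-100, 1 mM DTT, 0.2 mg/mL BSA and 0.4 mg/ml salmon testes DNA. Antibodies against each partner (one per run) detected binding, and scanned fluorescence was regression-normalized. Binding z-scores use random background probes as reference.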
As for CAAACTAGGTCGAAGGTCAAAGTCGAGCCAACCA, the PBM binding z-score was 1.03. To GCGACTGGGGCATCAGCAGGTTACTATAACTTAA belongs -0.178. As for CGAACGAGGCCATGAGTTGATAGCAAATGCCGAT, the PBM binding z-score was -0.294. In the case of ATCGAAATGTCGACGAGGTGAGTATACACCGTTT, the PBM binding z-score is 0.0399. As for CCTACTGCGCCAAAAAGGTCATTGATGCCGATAA, the figure is 3.21; as for TAGCCTAGGTCATGCGAGCCAGTATAGTGTCGGC, -0.628. Turning to CCTATTTGGTCAAGGTCACACACGCTATAGGTAC, the PBM binding z-score came out at 2.06. To GGAAAGAGGGCAAGTTGATAGCAGAGTTTGATGG belongs 1.23. For ATACGTAGGTTAGCTGGGGTCATTCAGACTAGGC, the PBM binding z-score is 4.22. As for GGAACGAGGGCAAGTTTATAGCAGAGTTTGATGG, the figure is 1.44; as for TAGCCTAGGTCAGATCGGGCCAGTTTACGCTATA, -0.787. To CCTTACGGCTCACGAGGTTATAGCACGACGAGCG belongs 0.226. Regarding GCTTTTAGATCAAGGTTAAGAAAGACTAAGCTAA, the PBM binding z-score stood at 0.294. To CGTCCAAGGTTAAAGGTCAGTGAAGAGATGACGG belongs 0.975; to AGAATGAGGTTGTACGTAGATCAGGGAAGAAAGT, 0.629; to CCTAGCAGTCCAATCTGGGTCACTCAAGGCTTGA, -0.0331. As for AGAACGAGGGCACGCTGAGTCGATAGCAGAGTAG, the figure is -0.486. As for AGAATGAGGTTATACGTATATCAGGGAAGAAAGT, the figure is 0.473. As for TCTAGTTGGTCAATGGTCACACACTCGAAATGCG, the PBM binding z-score was -0.0663. As for GGAACGAGGGCAAAGTAGATAGCATCTGTCGACG, the figure is 0.16; as for AATACAGGGTCACTAGGACAGAGTAGGTACGAAT, 0.566; as for GTATCAAGGTGAATAGGTCGTTGATGAGTAGGCG, 0.271.
